Screens: PubChem, National Center for Advancing Translational Sciences (NCATS)
Tau ThT inhib: qHTS for Inhibitors of Tau Fibril Formation, Thioflavin T Binding; Microtubule-associated protein tau (Homo sapiens), P10636; recombinant tau K18 P301L, heparin-induced fibrillization, ThT fluorescence; Potency, µM (series often up to 57.4 µM), hits mostly inhibitors; 270,000 compounds, 2.1% hits; AID 1460, 2008; note: nearly all actives have a fitted effect of over 55% in size
Target sequence (P10636 561-689 P618L limits assumed): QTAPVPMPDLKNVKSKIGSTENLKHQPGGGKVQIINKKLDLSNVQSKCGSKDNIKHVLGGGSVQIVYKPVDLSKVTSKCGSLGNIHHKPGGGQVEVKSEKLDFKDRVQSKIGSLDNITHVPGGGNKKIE
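Heparin-induced fibrillization of the P301L-mutant K18 repeat-domain fragment of human tau was followed by ThT binding in quantitative high-throughput format.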
GoLoco inh red: qHTS Assay for Inhibitors of RGS12 GoLoco Motif Activity (Red Fluorophore); Guanine nucleotide-binding protein G(i) subunit alpha-1 (Homo sapiens), P63096; Gai1:RGS12 GoLoco peptide FP, rhodamine, 10 min; Potency, µM (top dose mostly 61.6 µM), most hits filed as inhibitors; 230,000 compounds, 0.44% hits; active = well fitted inhibition curve with a large enough effect, not every such curve was filed as active; inactive = no such curve, though single readings can be large or run the other way; note: nearly all actives have a fitted effect of over 30% in size
Target sequence (P63096 whole entry, looked up): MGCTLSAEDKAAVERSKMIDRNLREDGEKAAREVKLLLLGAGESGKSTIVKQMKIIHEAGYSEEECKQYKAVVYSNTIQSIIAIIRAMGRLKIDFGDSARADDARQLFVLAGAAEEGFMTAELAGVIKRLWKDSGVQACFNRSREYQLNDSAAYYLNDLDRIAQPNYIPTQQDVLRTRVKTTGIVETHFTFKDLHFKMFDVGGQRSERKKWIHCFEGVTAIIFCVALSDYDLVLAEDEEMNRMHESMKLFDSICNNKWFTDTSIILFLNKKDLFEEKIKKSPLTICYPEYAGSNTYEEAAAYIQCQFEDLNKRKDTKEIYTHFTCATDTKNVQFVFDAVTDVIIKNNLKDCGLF
KDM4E inh: qHTS Assay for Inhibitors of Human Jumonji Domain Containing 2E (JMJD2E); Lysine-specific demethylase 4E (Homo sapiens), B2RXH2; JMJD2E catalytic domain, FDH-coupled NADH fluorescence (FDH is formaldehyde dehydrogenase); Potency, µM (highest dose often 57.1 µM), most hits filed as inhibitors; 230,000 compounds, 1.6% hits; AID 2147, 2009; active = well fitted inhibition curve with a large enough effect, not every such curve was filed as active; inconclusive = small, poorly fitted or top-dose-only effect, or another doubt; inactive = no such curve, though single readings can be large or run the other way; note: nearly all actives have a fitted effect of over 50% in size
Tau fluor cs: Counterscreen qHTS for Inhibitors of Tau Fibril Formation, Fluorescence Polarization; tau K18 P301L (four-repeat tau fragment) Alexa594 fluorescence, heparin fibrillization; AID 1463, 2008; 280,000 compounds, 0.93% hits; Potency, µM (titrated, usually from 57.7 µM); note: nearly all actives have a fitted effect of over 55% in size
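Human K18 P301L tau (15 uM unlabeled plus 0.24 uM Alexa 594-labeled, final) in 100 mM sodium acetate pH 7 was mixed with compound and 20 uM heparin and incubated 6 hr at 37 C.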
Tau FP inhib: qHTS for Inhibitors of Tau Fibril Formation, Fluorescence Polarization; K18 P301L tau heparin fibrillization, Alexa594 FP, 6 h; Potency, µM (titrated, usually from 57.7 µM), actives largely listed as inhibitors; 280,000 compounds, 0.39% hits; Microtubule-associated protein tau (Homo sapiens), P10636; note: nearly all actives have a fitted effect of over 55% in size
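Read-out: fluorescence polarization of Alexa 594-labeled tau (0.24 uM), 555 nm excitation, 632 nm emission. Mixtures held 15 uM unlabeled K18 P301L, compound and 20 uM heparin, pH 7 acetate buffer, incubated 6 hr at 37 C.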
Hits are given with their value; [ ] = dose if it differs, or a comment. Hits are enriched below; roughly 3.4% of the tested compounds scored in any of these assays. Unless noted, calls come from the whole dose curve; as a rule, active = well fitted curve in the direction sought with a large enough effect; inconclusive = small, poorly fitted or top-dose-only effect, or another doubt; inactive = no such curve, though single readings can be large; an effect the other way counts as inactive or inconclusive.

Cc1ccc(NC(=O)Cn2nc(C)n3cccc3c2=O)c(C)c1 was read as Tau ThT inhib inactive, Tau fluor cs inactive and Tau FP inhib inconclusive.
`CCN(CC)C(=O)c1sc(NC(=O)C(C)Sc2nc(-c3ccccc3)cc(C(F)(F)F)n2)c(C(=O)OC)c1C` (stereo not drawn) gave Tau ThT inhib 25µM, Tau fluor cs inactive and Tau FP inhib inconclusive.
Screening C=CC(C)(C)c1[nH]c2ccccc2c1C1=C(O)C(=O)C(c2c[nH]c3c(CC=C(C)C)cccc23)=C(O)C1=O returned Tau ThT inhib 14µM, GoLoco inh red inactive, KDM4E inh 25µM, Tau fluor cs 16µM[quencher] and Tau FP inhib inconclusive.
For Cc1ccc(C(=O)O/N=C\c2ccc(N3CCOCC3)c([N+](=O)[O-])c2)cc1 the results were Tau ThT inhib inconclusive, GoLoco inh red inactive, KDM4E inh inactive, Tau fluor cs inactive and Tau FP inhib inactive.
`O=C1c2ccccc2C(=O)N1/N=C/c1ccc(O)c(O)c1O` gave Tau ThT inhib 4µM, GoLoco inh red inactive, KDM4E inh 2.2µM, Tau fluor cs inconclusive and Tau FP inhib 6.3µM.
For CN(C)c1ccc(-n2cc3c(=O)n(C)c(=O)n(C)c3c2)cc1 the results were Tau ThT inhib 2.82µM, GoLoco inh red inactive, KDM4E inh inconclusive, Tau fluor cs inactive and Tau FP inhib inactive.
COc1cccc(CC(=O)Nc2ccc3nc(Nc4cccc(C(F)(F)F)c4)cc(C)c3c2)c1 was read as Tau ThT inhib inconclusive, Tau fluor cs 7.1µM[quencher] and Tau FP inhib inconclusive.
COc1cccc(N2C(=O)CSC23C(=O)N(CC(=O)Nc2cc(C)ccc2C)c2ccccc23)c1 (stereo not drawn) was read as Tau ThT inhib inactive, Tau fluor cs inactive and Tau FP inhib inactive.
Screening Oc1cc(O)c2c(c1)O[C@@H](c1ccc(O)c(O)c1)[C@H](O[C@@]1(c3cc(O)c(O)c(O)c3)Oc3cc(O)cc(O)c3[C@H](O)[C@@H]1O)C2 returned GoLoco inh red inactive[14.2 µM].
CCN(CC)S(=O)(=O)c1cc(C)ccc1NC(=S)Nc1cccnc1 was read as Tau ThT inhib inactive, GoLoco inh red inactive, KDM4E inh inconclusive, Tau fluor cs inconclusive and Tau FP inhib 31.6µM.
O=C(/C=C/Nc1ccccc1F)c1cccs1 was read as Tau ThT inhib inconclusive, GoLoco inh red 8.9µM, KDM4E inh inactive, Tau fluor cs inactive and Tau FP inhib inactive.
COc1ccc(-c2[nH]c(-c3cc(OC)c4c(c3)OCO4)nc2-c2ccccc2)cc1 was read as Tau ThT inhib inconclusive, GoLoco inh red inactive, KDM4E inh inconclusive, Tau fluor cs 13µM[quencher] and Tau FP inhib inconclusive.
For CC(C)(CNC(=O)c1ccc([N+](=O)[O-])c(Cl)c1)CNC(=O)c1ccc([N+](=O)[O-])c(Cl)c1 the results were Tau ThT inhib inconclusive, GoLoco inh red inactive, KDM4E inh inactive, Tau fluor cs 13µM[quencher] and Tau FP inhib inactive.
For CCCNC(=S)Nc1cccc(C(F)(F)F)c1 the results were Tau ThT inhib inactive, GoLoco inh red inactive, KDM4E inh inactive, Tau fluor cs inactive and Tau FP inhib inactive.
NC(=O)c1cccc2ccccc12 was read as Tau ThT inhib inactive, GoLoco inh red inactive, KDM4E inh inactive, Tau fluor cs inactive and Tau FP inhib inactive.
For Oc1ccc2c(c1)C1CCCC1(N1CCOCC1)O2 (stereo not drawn) the results were Tau ThT inhib inconclusive, GoLoco inh red inactive, KDM4E inh 16µM, Tau fluor cs inactive and Tau FP inhib inconclusive.
For CCOc1ccc(NC(=O)CC2C(=O)N(c3cccc(C)c3)C(=O)N2Cc2cccnc2)cc1 (stereo not drawn) the results were Tau ThT inhib inactive, Tau fluor cs inactive and Tau FP inhib inactive.
`CCN1C(=O)CS/C1=N\S(=O)(=O)c1ccc(Cl)cc1` gave Tau ThT inhib inactive, GoLoco inh red inactive, KDM4E inh inactive, Tau fluor cs inactive and Tau FP inhib inactive.
